Results from PubChem BioAssay AID1259397 (Fisher Drug Discovery Resource Center, 2018).
“And” between values parts separate entries of the source, which are not always exact repeats. Equal entries are not always repeated. The campaign covered roughly 130,000 compounds. About 230 (0.18%) were called active.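 The calls were made as follows: active = inhibition of cGAS enzyme activity at or above 60%; inactive = the rest.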 The list comes from a sample in which actives are over-represented; it also holds similar structures and randomly drawn compounds. More than one record can exist for a structure, and the calls need not agree.

The molecules below were run against Cyclic GMP-AMP synthase (Mus musculus) (UniProt Q8C6L5) (assay: inhibitors of Mus musculus cyclic GMP-AMP synthase, initial high-throughput assay, cell-free, RapidFire MS (AID 1259397;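 also: enzyme stimulated by 45 bp dsDNA with ATP and GTP substrates; cGAMP share of summed cGAMP plus half ATP and half GTP signals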)). Details: recombinant mouse cGAS, cGAMP by RapidFire MS; at 12.5 µM; stronger effect = higher value.
Cyclic GMP-AMP synthase (Mus musculus), sequence (Q8C6L5 whole entry, looked up): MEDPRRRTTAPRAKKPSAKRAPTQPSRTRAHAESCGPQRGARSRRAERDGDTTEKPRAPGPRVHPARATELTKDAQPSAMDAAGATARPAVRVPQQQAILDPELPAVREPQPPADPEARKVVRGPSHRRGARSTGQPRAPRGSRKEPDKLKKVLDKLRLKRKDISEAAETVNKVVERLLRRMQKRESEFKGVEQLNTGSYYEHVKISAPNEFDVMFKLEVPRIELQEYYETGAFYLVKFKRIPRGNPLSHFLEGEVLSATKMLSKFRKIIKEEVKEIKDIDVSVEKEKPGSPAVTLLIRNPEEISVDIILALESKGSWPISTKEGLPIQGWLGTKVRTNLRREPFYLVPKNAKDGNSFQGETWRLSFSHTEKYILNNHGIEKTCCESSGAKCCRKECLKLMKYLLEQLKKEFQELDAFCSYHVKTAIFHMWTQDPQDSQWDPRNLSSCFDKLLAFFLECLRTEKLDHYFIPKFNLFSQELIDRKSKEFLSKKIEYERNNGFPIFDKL

SMILES	inhibition
NC(=O)Cn1nnc(-c2ccccc2Br)n1	-12.5% (inactive)
O=C(CN1C(=O)NC2(CCCC2)C1=O)N1CCN(C(=O)c2cccs2)CC1	-1.67% (inactive)
CCC1=NOC(C(=O)NCCn2c(C)cc(C)nc2=O)C1 (stereo not drawn)	0.535% (inactive)
CCC(C(=O)N1CC=CCC1)n1cc(C(C)=O)c2ccccc21 (stereo not drawn)	-14.3% (inactive)
CCc1ccc(Cl)c(CC)c1NC(=O)c1cnccn1	-4.79% (inactive)
Cc1cnn(CC2CCN(C(=O)c3ccccc3C3CCNC3)CC2)c1 (stereo not drawn)	3.82% (inactive)
COc1ccc(NC2CCCN(c3nc(C(F)(F)F)nc(C)c3C)C2)cc1 (stereo not drawn)	-21.1% (inactive)
Cc1noc(CNC(=O)C2CC(=O)N(CC(F)(F)F)C2)n1 (stereo not drawn)	1.05% (inactive)
O=C(O)c1cc(-c2ccccc2)nn1-c1ccc(Cl)cc1	-1.5% (inactive)
CC(Nc1ncnc2sc3c(c12)CCCC3)c1ccccc1 (stereo not drawn)	-2.34% (inactive)
CC1C(=O)SC2(CCCCC2)N1c1ccc(Cl)cc1 (stereo not drawn)	-10.1% (inactive)
Cc1cc(C)n(CC2CCN(C(=O)C3CCN(S(C)(=O)=O)CC3)CC2)n1	-6.54% (inactive)
O=C(CCn1c(=O)oc2cc(Cl)ccc21)N1CCN(c2ccccc2Cl)CC1	-7.84% (inactive)
CC(C)(C)CN(CCO)Cc1ncc(C(C)(C)C)o1	-4.58% (inactive)
C=Cc1c(C)c2[n-]c1=Cc1[n-]c(c(CC)c1C)C=c1[n-]c3c(c1C)C(O)=C(C(=O)O)C=3c1[n-]c(c(C)c1CCC(=O)O)C=2.[Cu]	97.2% (active) and -3.92% (inactive)
CC(C)(C)n1ncc2c(=O)n(NC(=O)c3ccc(C(F)(F)F)cc3)cnc21	-4.85% (inactive)
O=C(CCOc1ccccc1)N1CC(c2ccncc2)C1	-7.26% (inactive)
CC(C)Nc1ncc(C(=O)N(Cc2ccco2)C(C)C(C)C)cn1 (stereo not drawn)	-1.04% (inactive)
COc1cc(C=C2SC(=S)NC2=O)cc(Br)c1O	12% (inactive)
Cc1cn2c3c(=O)n(CCc4ccccc4)c(=O)n(C)c3nc2n1CCOCCO	-7.78% (inactive)
Cc1ccc(NC(=O)CN2CCCN(c3ccc(C(F)(F)F)cn3)CC2)cc1	-2.92% (inactive)
Cn1nnnc1SCCNC(=O)c1ccc2oc(Cc3ccccc3)nc2c1	3.65% (inactive)
COc1ccccc1/C=C/C=C1\N=C(c2ccc(C(C)(C)C)cc2)OC1=O	-5.55% (inactive)
